Growth data for 40 compounds are collected here from PubChem BioAssay (NCI).

About 83,000 compounds went through this panel and 20% of them were active in at least one assay; those are over-represented in the sample as a whole.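 Values shown are percent growth following 48 h exposure of cells in 96-well plates to a single concentration of compound; below 10 was considered active.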 Unmarked numbers belong to inactive results. Active and inactive are the calls of the source.

For the assay, the system named is SK-MEL-2 melanoma. The assay is described as follows: NCI-60 one-dose screen, 48 h (100 = growth as untreated, 0 = no growth, -100 = all killed). To be noted: 10 µM unless noted.
Turning to `Cc1cc2c(-c3nc4ccccc4n3C)c(O)c(O)cc2c(O)c1-c1c(C)cc2c(-c3nc4ccccc4n3C)c(O)c(O)cc2c1O`, the growth was 37.2%. For `COc1ccc2sc(-n3nc4nc5n(c(=O)c4c3N)-c3ccccc3Sc3ccccc3-5)nc2c1` the value was 81.5%; for `CC(=O)Nc1ccc(C(=O)/C=C/c2ccc(N(C)C)cc2)cc1`, 95.7%; for `CCCC(=O)NNc1[nH]c(-c2ccc(OC)cc2)cc1C(=O)OCC`, 94.6%. For `O=C(/C(Br)=C/c1ccccc1)c1ccccc1` the value was 15.2%. In the case of `C/C=C(/C)C(=O)OC1C=C(CO)C(=O)C(OC(=O)C(C)(O)C(C)Cl)C1C(C)C` (stereo not given), the growth is -23.5% (active). `CC([C@H]1CC=C2C3CCC4=C[C@@H](N(C)C)CC[C@]4(C)C3CC[C@@]21C)N(C)C` (stereo not given in full): the growth was 90.8%. Next, `COc1ccc(/C=C2\SC(=O)N(Cc3cc(=O)oc4ccc(OC)cc34)C2=O)cc1`: 99.9%.

Regarding `CCCCCCCCCCCCCCCC[n+]1cccc(C#N)c1`, the growth is 97.7%. `COc1ccc2cnc(N)c(C#Cc3cc(C(=O)Nc4ccc(CN5CCN(C)CC5)c(C(F)(F)F)c4)cnc3C)c2c1`: the growth is 56.8%.

On to `CCCCCc1ccnc(CC(=O)c2ccc(OC)cc2)c1`, for which the growth is 98.2%. For the compound `CCCCCCCCCCCCCCCCCC1=NCCN1CS(=O)(=O)O`, the growth is 69.9%.

Take `COc1ccc(OC)c(Cn2cc3c(c2)-c2oncc2CC3)c1`: the growth is 45%. For the compound `CC1Cc2cc(F)ccc2-n2cccc21` (stereo not given), the growth was 104%. For `CC/C(=N\Nc1nc2ccccc2n1C)c1ccccn1` the value was 37.6%. For the compound `O=C(CN1C(=O)NC(c2ccccc2)(c2ccccc2)C1=O)c1ccc(N2CCCC2)cc1`, the growth is 91.1%. As for `COc1ccc(-c2nc(N)n(C(=S)Nc3ccccc3)n2)cc1`, the growth was 101%. Next, `Cc1sc(NC(=O)c2ccc(C(C)(C)C)cc2)c(C(=O)O)c1C`: 103%; `C#CCCCCCCC[C@@H]1OC(=O)[C@H]([C@@H](C)CC)NC(=O)[C@H]([C@@H](C)CC)NC(=O)CC(=O)[C@@H]1C`: 106%. For `CCOC1=C(Cl)C(=O)C(OCC)=C(Cl)C1=O` the value was 100%; for `Cc1ccc(CC(=O)O)c(C)c1`, 95.5%; for `O=C1C(=O)c2ccccc2C(O)=C1CCCc1ccc(Oc2ccccc2)cc1`, 72.5%.

Regarding `CCOc1ccc2nc3ccc(Cl)cc3nc2c1`, the growth was 97.5%.

As to `CC[n+]1c(C)ccc2cc(C)ccc21`, the growth was 106%. For `COC(=O)/C(Br)=C/c1c[nH]c2ccc(Br)cc12`, the growth was 88.7%. Next, `CC(=O)c1ccc2c(c1)c1ccccc1n2C`: 98.4%; `Cc1ccc([C@@H]2C[C@H](O)Cc3ccccc3N2)s1`: 141%.

`COC(=O)/C=C/c1cc(O)c2oc(-c3ccc(O)c(O)c3)c(C(=O)OC)c2c1`: the growth was 43%. For `CCc1c(C)c2ccc(OCC(=O)N=Nc3c(O)[nH]c4ccccc34)c(C)c2oc1=O` the value was 32.9%; for `CC1=C(C)C[C@]2(C(=O)O[C@H]3CCCC[C@@H]32)[S@](=O)C1`, 86.3%; for `CCOC(=O)C1=NN(c2ccccc2)C2=NC(=O)/C(=C\c3cn(-c4ccccc4)nc3-c3cc4ccccc4o3)C(=O)N12`, 99.3%. Take `COc1cc2c(/C=C3\C(=O)Nc4ccc(Br)cc43)c(Cl)n(C)c2cc1C`: the growth was 29.7%. Next, `COc1cc2c(cc1OC)C(Cc1cc(OC)c(OC)cc1[N+](=O)[O-])=NCC2`: 92.9%. Next, `COc1ccc(-c2nc(SCC(C)C)nc(Nc3ccc([N+](=O)[O-])cc3)c2C#N)cc1`: 105%; `O=C(/C=C/c1c[nH]c2ccccc12)c1cc2ccccc2o1`: 105%; `O=C(CBr)OCc1ccc([N+](=O)[O-])o1`: 97.9%. For `C/C=C(/C)C(=O)OC1C=C(CO)C(=O)C(OC(=O)C2(C)OC2C)C1C(C)C` (stereo not given) the value was -49.7% (active). As to `O=C(Nc1ccc(Cl)c(Cl)c1)O/N=C\c1c(Cl)ccc([N+](=O)[O-])c1Cl`, the growth is -4.77% (active). Next, `Oc1ccc(CN(Cc2ccc(C(F)(F)F)cc2)Cc2ccc(O)c3ncccc23)c2cccnc12`: 24.5%.

As for `COc1cc(-c2nc(/C=C3/C(=O)Nc4ccccc43)c3ccccn23)cc(OC)c1OC`, the growth was 43.7%.
